Screening results from PubChem BioAssay.
This excerpt belongs to a sample that is enriched for hits.
MmCpn inh – M. maripaludis TRiC chaperonin inhibition | Potency, µM (titrated, usually from 76.9 µM), for inactives: at the highest dose activity, negative = inhibition, hits mostly inhibitors | purified Mm-Cpn ATPase, ADP Transcreener TR-FRET | AID 504842 | 330,000 tested, 0.031% active; also: % is scaled to controls: 0 for no effect and ±100 for the full control effect; nearly all actives have a fitted effect of over 80% in size
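Eu-cryptate anti-ADP/ADP-d2 competition gives a ratio inversely related to ADP. Enzyme at 25 nM was pre-exposed to compound for 10 min, then given 10 uM ATP for 30 min, 37°C throughout.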
ClpP mod – qHTS Assay for Activators of ClpP; 340,000 tested, 1.9% active; purified B. subtilis ClpP, FRET peptide cleavage, 20 min; ATP-dependent Clp protease proteolytic subunit (Bacillus subtilis (strain 168)), P80244; AID 651965, 2013; Potency, µM (titrated, usually from 57.5 µM), inactives show top-dose activity change, negative = active; active = well fitted falling curve with a large enough effect; inconclusive = small, poorly fitted or top-dose-only effect; inactive = no such curve, though single readings can be large or run the other way; also: the source files actives as falling curves though it sought activators and does not explain the sign; nearly all actives have a fitted effect of over 65% in size
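ClpP 10 microg/mL final, pH 8 Tris/KCl buffer with BSA, glycerol, Tween-20; compound pinned in; FRET-FV substrate; RT 20 min; Ex320/Em430; ΔFRET vs ADEP 5.8 microM, DMSO, no enzyme.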
Eya2 inh – Eya2 (human) phosphatase inhibition | Potency, µM (top dose mostly 76.9 µM), inactives show at the top dose activity, negative = inhibition, usual class: inhibitors | recombinant Eya2, OMFP fluorescence dephosphorylation (OMFP is methylfluorescein phosphate) | 330,000 tested, 0.006% active; also: % is scaled to controls: 0 for no effect and ±100 for the full control effect
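Eya2 protein (added as 0.2 uM solution) was preincubated with compound for 10 min at ambient temperature in 50 mM HEPES pH 7.5, 50 mM NaCl, 5 uM MgCl2, 0.05% BSA, 1 mM DTT. OMFP (added at 50 uM) then reacted 10 min; fluorescence read at 485/525 nm.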
p53 reactivation – restores transcriptional activity of mutant p53; H1299 p53-A138V BP100-luciferase reporter, luminescence, 24 h; Potency, µM (top dose mostly 92.2 µM), inactives show at the top dose activity change, positive = activation, most hits filed as activators; 320,000 tested, 0.063% active; AID 504706; also: % of control where 0% means no effect; nearly all actives have a fitted effect of over 45% in size
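p53-null H1299 cells stably carrying temperature-sensitive p53-A138V and a BP100-luciferase reporter were pinned with compounds (4-point, 1:5 series) and held 24 hrs at 37 deg C. Luminescence was read 10 min after detection reagent.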
Integrin act MD – integrin-mediated muscular dystrophy alleviation activation | alpha7betagal myoblasts, beta-gal FDG fluorescence, 48 h | 350,000 tested, 0.064% active | AID 624291 | Potency, µM (titrated, usually from 38.3 µM), without a hit: at the highest dose activation, hits mostly activators;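 also: 100% = response of the positive control SU9516; nearly all actives have a fitted effect of over 60% in size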
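Alpha7betagal+/- myoblasts (passage 13) were plated 16-24 hr, then exposed to compounds (1:260 dilution of DMSO stock) for 48 hours at 37C. After MPER lysis, β-galactosidase reporter activity was read as FDG fluorescence (ex 480/em 540) after 30 minutes.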
USP2a inh – blocks human ubiquitin-specific protease USP2a | O75604 | USP2 core, Ub-CHOP2 coupled fluorogenic reporter, 485/531 | Potency, µM (doses to about 38.3 µM), inactives show top-dose activity change, negative = inhibition, hits mostly inhibitors | 330,000 tested, 0.01% active | AID 463254;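 also: plate controls were DMSO wells for no effect and full inhibition by NEM control for full effect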
Target sequence (O75604 whole entry, looked up): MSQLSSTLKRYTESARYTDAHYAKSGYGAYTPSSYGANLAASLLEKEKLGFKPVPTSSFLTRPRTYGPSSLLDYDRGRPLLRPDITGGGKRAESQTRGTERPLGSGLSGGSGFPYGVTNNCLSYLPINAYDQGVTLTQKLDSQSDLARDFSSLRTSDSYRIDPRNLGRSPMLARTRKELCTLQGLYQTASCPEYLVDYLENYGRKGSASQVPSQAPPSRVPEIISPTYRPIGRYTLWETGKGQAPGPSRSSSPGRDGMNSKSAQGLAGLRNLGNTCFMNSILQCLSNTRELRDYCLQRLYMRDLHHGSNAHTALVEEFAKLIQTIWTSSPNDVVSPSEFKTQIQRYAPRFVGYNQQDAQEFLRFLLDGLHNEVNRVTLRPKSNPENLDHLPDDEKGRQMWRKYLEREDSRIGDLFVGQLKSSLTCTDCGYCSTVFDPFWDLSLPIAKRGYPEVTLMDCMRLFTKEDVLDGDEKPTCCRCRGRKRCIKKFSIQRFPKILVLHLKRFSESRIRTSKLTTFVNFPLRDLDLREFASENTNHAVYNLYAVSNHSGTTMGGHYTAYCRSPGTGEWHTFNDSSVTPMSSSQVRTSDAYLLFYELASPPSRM
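Cell-free coupled assay: 10nM USP2 core preincubated 30min RT with compound in Tris-HCl pH 8.0/CaCl2/CHAPS buffer, then 25nM Ub-CHOP2 and 25nM reporter substrate; fluorescence (Ex 485/Em 531) read after 60min RT, normalized to NEM inhibition, concentration-response curves fitted.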
Starred values were filed as active, the others as inactive; ? = inconclusive; . = not tested or not shown. Unless noted, calls follow the shape of the dose curve; as a rule, active = well fitted curve in the direction sought with a large enough effect; inconclusive = small, poorly fitted or top-dose-only effect, or another doubt; inactive = no such curve, though single readings can be large; an effect the other way counts as inactive or inconclusive. Potency is read from the fitted curve at half-maximal effect.

SMILES	MmCpn inh	ClpP mod	Eya2 inh	p53 reactivation	Integrin act MD	USP2a inh
CCCCCOc1ccc(C(=O)OCC(=O)Nc2cc(C)on2)cc1	-3%	18µM*	-9%	2%	-7%	0%
COc1ccc(C2CC(=O)N3CN(c4ccccc4F)CSC3=C2C#N)cc1OC (centres undefined)	0%	3%	-1%	1%	21%	4.5µM*
CC(C)c1ccc(NC(=O)CN2C=NS(=O)(=O)c3ccccc32)cc1	.	0%	.	.	.	.
COC(=O)C(=O)C/C(=N/Nc1ncnc2ccccc12)c1ccc(Cl)cc1	1%	-2%	18%	?	10µM*	3%
O=C(C[n+]1cccc(Br)c1)c1ccc(F)cc1	.	0%	.	.	.	.
COc1ccc(Oc2coc3cc(OC(=O)/C=C/c4ccccc4)ccc3c2=O)cc1	1%	25µM*	5%	-7%	-15%	3%
Cc1ccc(OCc2nc(C#N)c(N3CCN(Cc4ccccc4)CC3)o2)cc1	3%	-2%	-34%	6%	22%	3%
Cc1ccn2c(/C=N/OCc3cccc(F)c3)c(-c3ccc(Cl)cc3)nc2c1	0%	25µM*	12%	-2%	-3%	-2%
COc1ccccc1CNC(=O)CSc1nc(C)cs1	1%	2%	-1%	1%	0%	3%
Cc1cccc(Nc2nc(NCc3ccco3)c3ccccc3n2)c1	2%	20µM*	-9%	-9%	-51%	?
Cc1cc(C)c(C(N)=O)c(NCCc2ccccc2)n1	0%	35µM*	7%	4%	8%	0%
N#CC(C#N)=Cc1cn(-c2ncc(C(F)(F)F)cc2Cl)c2ccccc12	-3%	16µM*	-13%	6%	41%	1%
CCCN(C(=O)c1cc2c(s1)-c1ccccc1SC2)c1ccccc1F	.	32µM*	.	.	.	.
Cc1cccc(C)c1OCCCn1c(CCNC(=O)C2CCCCC2)nc2ccccc21	.	-3%	.	.	.	.
O=C1c2cccc3cccc(c23)C(=O)N1CC1CCN(S(=O)(=O)c2ccc(F)cc2)CC1	0%	13µM*	4%	-10%	-15%	1%
CCOc1ccc(N2C(=O)C3C(c4ccccc4)=NN(c4ccccc4)C3C2=O)cc1 (centres undefined)	0%	11µM*	13%	-8%	15%	2%
COc1ccc(CCN2CC(O)=C(c3nc4ccccc4c(=O)[nH]3)C2=N)cc1OC	-2%	22µM*	9%	-5%	3%	3%
CCc1ccc(NC(=O)CSC2=Nc3ccccc3C3=NC(CCC(=O)NCc4cccs4)C(=O)N23)cc1 (centres undefined)	.	-9%	.	.	.	.
Cc1cc[n+](CCC2CCCCC2)cc1	.	-1%	.	.	.	.
COc1cccc(C(=O)Nc2ccc3nc(SCC(=O)N4CCOCC4)sc3c2)c1	.	-1%	.	.	.	.
CCOc1ccc(Oc2nc(NCC(C)C)nc(N3CCOCC3)n2)nn1	.	0%	.	.	.	.
CCCc1cc(=O)[nH]c(SCC(=O)c2cc(C)n(C3CC3)c2C)n1	-1%	18µM*	7%	-13%	-23%	1%
COc1ccc(Nc2cc(C(=O)NCCCN(C)Cc3ccccc3)c3ccccc3n2)cc1	.	33%	.	.	.	.
Cc1ccc(S(=O)(=O)N2CN(Cc3ccco3)c3nc4ccccc4nc32)cc1	-3%	-30%	-6%	-15%	3%	0%
Cc1c(O)c2c(c(C(=O)/C=C/c3ccccc3)c1O)OC(C)(C)C=C2	.	-1%	.	.	.	.
SMILES	MmCpn inh	ClpP mod	Eya2 inh	p53 reactivation	Integrin act MD	USP2a inh
Cc1ccc(-c2cc3nc(-c4ccccc4)cc(NCCCO)n3n2)cc1	.	4%	.	.	19%	.
O=C(Cn1c(-c2ccco2)nc2ccccc21)N1CCCCC1	-5%	16µM*	8%	0%	18%	3%
Cc1cccc(N/C(N)=N/c2nc(C)cc(C)n2)c1	0%	32µM*	16%	-4%	-10%	0%
COc1ccc(C(=O)NC2CCCCCC2)cc1S(=O)(=O)N1CCOCC1	-1%	25µM*	-18%	-3%	?	-2%
Cc1cccn2c(=O)c3cc(C(=O)NCCc4ccccc4)c(=N)n(CCCn4ccnc4)c3nc12	2%	18µM*	-2%	10%	-51%	-3%
CCc1nnc(NC(=O)CSc2nnc(CNc3ccc(C)cc3)n2C)s1	-1%	-1%	1%	2%	0%	4%
Cc1ccc(Cl)cc1N1CCN(C(=O)CSc2ccsc2[N+](=O)[O-])CC1	-1%	28µM*	5%	-2%	-11%	0%
Cc1nc2nc(-c3ccco3)[nH]n2c(=O)c1Cc1ccccc1	-3%	28µM*	-12%	1%	15%	-4%
COc1ccccc1CN(Cc1cc2cc3c(cc2[nH]c1=O)OCCO3)Cc1nnnn1Cc1ccco1	-7%	28µM*	-3%	-2%	-18%	1%
CCCCC(=O)Nc1ccccc1C(=O)OCC(=O)c1ccc2c(c1)OCCO2	0%	-27%	7%	45µM*	-22%	1%
Cc1cccc(N(Cc2cc3ccccc3[nH]c2=O)S(=O)(=O)c2ccccc2)c1	-2%	32µM*	-8%	5%	5%	0%
Cn1c(CNc2ccc(O)cc2)nc2ccccc21	-6%	-5%	5%	25%	-6%	0%
COCCCNC(=O)c1c(N)n(/N=C/c2cccs2)c2nc3ccccc3nc12	0%	32µM*	-4%	2%	22%	5%
Cc1ccc(OCCn2cc(/C=C3\C(=O)NN(c4ccccc4)C3=O)c3ccccc32)cc1	0%	18µM*	0%	1%	17%	0%
CCOc1ccc(/C=C/c2ccc3ccccc3n2)cc1OCC	.	0%	.	.	.	.
O=S(=O)(Nc1ccc(F)cc1F)c1ccc(-n2cccn2)cc1	.	-1%	.	.	.	.
Cc1cc(C)c(S(=O)(=O)Nc2ccc(-c3ccc(N4CCCCCC4)nn3)cc2)c(C)c1	.	-11%	.	.	.	.
CCc1nnc(NS(=O)(=O)c2ccc(NC(=O)c3ccccc3)cc2)s1	-1%	0%	17%	8%	-12%	-2%
CCC(C)c1ccc(OCC(=O)Nc2cccc3ccc(C)nc23)cc1 (centres undefined)	.	-18%	.	.	.	.
Cc1cnc2ccc(I)cc2c1/C=C/c1ccc(N(C)C)cc1	.	0%	.	.	.	.
